According to the supplement of paper PMC4022240:
± gives the standard deviation.

Experiments:
Assay in all cases: peptide microarray binding signal (635 nm), min-max normalized on array (fraction of array maximum); higher = stronger binding
[1] = target: T1, HaloTag-ATRX ADD domain (163-292)
T1 chain: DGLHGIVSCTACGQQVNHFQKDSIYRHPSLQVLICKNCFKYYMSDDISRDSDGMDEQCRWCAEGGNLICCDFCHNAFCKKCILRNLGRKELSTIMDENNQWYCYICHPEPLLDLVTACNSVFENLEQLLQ
Procedure, shortened: (§1)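 Two probe formats were used for 1 h at 4°C: biotin-labelled HaloTag reader fusions (10 nM to 1 μM) with streptavidin-Alexa Fluor 647, and rabbit histone antibodies (1:10,000 to 1:2,000) with anti-rabbit Alexa 647. Both were applied to nitrocellulose arrays of histone 13-mer peptide–cellulose conjugates printed in triplicate with a Cy3 tracer and blocked overnight at 4°C. Signal was read at 635 nm and misprints at 532 nm on an Axon GenePix 4000B. Binding signal is expressed as the triplicate-spot mean intensity, min-max scaled for each library.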

[2] = target: HaloTag-ING2 PHD (mouse Ing2 200-280)
Procedure, shortened: as §1

[3] = target: anti-H3K4me3 antibody ab8580
Procedure, shortened: as §1

[4] = target: anti-H3K9me3 antibody ab8898
Procedure, shortened: as §1

[5] = peptide region: H4 1-13, peptide modifications: H4K12ac, binder concentration: 1:2,000 dilution
[6] = peptide region: H4 1-13, peptide modifications: H4K12ac, binder concentration: 1:10,000 dilution
[7] = peptide region: H4 1-13, peptide modifications: H4K5ac H4K8ac H4K12ac, binder concentration: 1:2,000 dilution
[8] = peptide region: H4 1-13, peptide modifications: H4K5ac H4K8ac H4K12ac, binder concentration: 1:10,000 dilution
[9] = peptide region: H3 112-124, peptide modifications: H3K122me1, binder concentration: 1:2,000 dilution
[10] = peptide region: H3 112-124, peptide modifications: H3K122me1, binder concentration: 1:10,000 dilution
[11] = peptide region: H4 1-13, peptide modifications: H4K5ac, binder concentration: 1:2,000 dilution
[12] = peptide region: H4 1-13, peptide modifications: H4K5ac, binder concentration: 1:10,000 dilution
[13] = peptide region: H4 1-13, peptide modifications: H4S1ph H4K5ac, binder concentration: 1:2,000 dilution
[14] = peptide region: H4 1-13, peptide modifications: H4S1ph H4K5ac, binder concentration: 1:10,000 dilution
[15] = peptide region: H4 1-13, binder concentration: 1:2,000 dilution
[16] = peptide region: H4 1-13, binder concentration: 1:10,000 dilution
[17] = peptide region: H3 112-124, peptide modifications: H3R116cit, binder concentration: 1:2,000 dilution
[18] = peptide region: H3 112-124, peptide modifications: H3R116cit, binder concentration: 1:10,000 dilution
[19] = peptide region: H4 1-13, peptide modifications: H4K5ac H4K12ac, binder concentration: 1:2,000 dilution
[20] = peptide region: H4 1-13, peptide modifications: H4K5ac H4K12ac, binder concentration: 1:10,000 dilution
[21] = peptide region: H4 1-13, peptide modifications: H4K8ac H4K12ac, binder concentration: 1:2,000 dilution
[22] = peptide region: H4 1-13, peptide modifications: H4K8ac H4K12ac, binder concentration: 1:10,000 dilution
[23] = peptide region: H3 112-124, peptide modifications: H3R116me2s, binder concentration: 1:2,000 dilution
[24] = peptide region: H3 112-124, peptide modifications: H3R116me2s, binder concentration: 1:10,000 dilution

## SGRGKGGKGLGKG [H4 1-13 S G R G K G G K G L G Kac G]
[1]; peptide region: H4 1-13, peptide modifications: H4K12ac, binder concentration: 50 nM
  peptide microarray binding signal: 0.00238 ± 2.8e-05
[1]; peptide region: H4 1-13, peptide modifications: H4K12ac, binder concentration: 500 nM
  peptide microarray binding signal: 0.00652 ± 0.001
[2]; peptide region: H4 1-13, peptide modifications: H4K12ac, binder concentration: 10 nM
  peptide microarray binding signal: 0.00251 ± 0.00023
[2]; peptide region: H4 1-13, peptide modifications: H4K12ac, binder concentration: 100 nM
  peptide microarray binding signal: 0.0056 ± 0.00073
[3]; [5]
  peptide microarray binding signal: 0.000302 ± 1.7e-05
[3]; [6]
  peptide microarray binding signal: 0.000799 ± 3.3e-05
[4]; [5]
  peptide microarray binding signal: 0.000121 ± 8.7e-06
[4]; [6]
  peptide microarray binding signal: 0.000577 ± 6.2e-06

## SGRGKGGKGLGKG [H4 1-13 S G R G Kac G G Kac G L G Kac G]
[1]; peptide region: H4 1-13, peptide modifications: H4K5ac H4K8ac H4K12ac, binder concentration: 50 nM
  peptide microarray binding signal: 0.00417 ± 0.00038
[1]; peptide region: H4 1-13, peptide modifications: H4K5ac H4K8ac H4K12ac, binder concentration: 500 nM
  peptide microarray binding signal: 0.00538 ± 0.00043
[2]; peptide region: H4 1-13, peptide modifications: H4K5ac H4K8ac H4K12ac, binder concentration: 10 nM
  peptide microarray binding signal: 0.00418 ± 0.00011
[2]; peptide region: H4 1-13, peptide modifications: H4K5ac H4K8ac H4K12ac, binder concentration: 100 nM
  peptide microarray binding signal: 0.00645 ± 0.00041
[3]; [7]
  peptide microarray binding signal: 0.00128 ± 0.00011
[3]; [8]
  peptide microarray binding signal: 0.001541 ± 1.5e-05
[4]; [7]
  peptide microarray binding signal: 0.000695 ± 4.8e-05
[4]; [8]
  peptide microarray binding signal: 0.001441 ± 1.4e-05

## IHAKRVTIMPKDI [H3 112-124 I H A K R V T I M P Kme D I]
[1]; peptide region: H3 112-124, peptide modifications: H3K122me1, binder concentration: 50 nM
  peptide microarray binding signal: 0.00429 ± 0.00037
[1]; peptide region: H3 112-124, peptide modifications: H3K122me1, binder concentration: 500 nM
  peptide microarray binding signal: 0.0122 ± 0.0011
[2]; peptide region: H3 112-124, peptide modifications: H3K122me1, binder concentration: 10 nM
  peptide microarray binding signal: 0.0077 ± 0.0008
[2]; peptide region: H3 112-124, peptide modifications: H3K122me1, binder concentration: 100 nM
  peptide microarray binding signal: 0.00602 ± 0.00041
[3]; [9]
  peptide microarray binding signal: 0.00168 ± 0.00019
[3]; [10]
  peptide microarray binding signal: 0.00348 ± 0.0013
[4]; [9]
  peptide microarray binding signal: 0.00251 ± 0.00011
[4]; [10]
  peptide microarray binding signal: 0.00144 ± 5.1e-05

## SGRGKGGKGLGKG [H4 1-13 S G R G Kac G G K G L G K G]
[1]; peptide region: H4 1-13, peptide modifications: H4K5ac, binder concentration: 50 nM
  peptide microarray binding signal: 0.00201 ± 2.4e-05
[1]; peptide region: H4 1-13, peptide modifications: H4K5ac, binder concentration: 500 nM
  peptide microarray binding signal: 0.00524 ± 0.00032
[2]; peptide region: H4 1-13, peptide modifications: H4K5ac, binder concentration: 10 nM
  peptide microarray binding signal: 0.00197 ± 5.8e-05
[2]; peptide region: H4 1-13, peptide modifications: H4K5ac, binder concentration: 100 nM
  peptide microarray binding signal: 0.00659 ± 0.00054
[3]; [11]
  peptide microarray binding signal: 0.000585 ± 1.1e-05
[3]; [12]
  peptide microarray binding signal: 0.000571 ± 1.1e-05
[4]; [11]
  peptide microarray binding signal: 0.000302 ± 1.2e-05
[4]; [12]
  peptide microarray binding signal: 0.000404 ± 4.4e-06

## SGRGKGGKGLGKG [H4 1-13 Sph G R G Kac G G K G L G K G]
[1]; peptide region: H4 1-13, peptide modifications: H4S1ph H4K5ac, binder concentration: 50 nM
  peptide microarray binding signal: 0.00348 ± 3.8e-05
[1]; peptide region: H4 1-13, peptide modifications: H4S1ph H4K5ac, binder concentration: 500 nM
  peptide microarray binding signal: 0.0117 ± 0.00091
[2]; peptide region: H4 1-13, peptide modifications: H4S1ph H4K5ac, binder concentration: 10 nM
  peptide microarray binding signal: 0.001373 ± 8.3e-06
[2]; peptide region: H4 1-13, peptide modifications: H4S1ph H4K5ac, binder concentration: 100 nM
  peptide microarray binding signal: 0.00269 ± 6.7e-05
[3]; [13]
  peptide microarray binding signal: 0.000208 ± 2.2e-06
[3]; [14]
  peptide microarray binding signal: 0.000856 ± 8.9e-06
[4]; [13]
  peptide microarray binding signal: 0.000362 ± 6.3e-06
[4]; [14]
  peptide microarray binding signal: 0.000692 ± 7.3e-06

## SGRGKGGKGLGKG [H4 1-13 S G R G K G G K G L G K G]
[1]; peptide region: H4 1-13, binder concentration: 50 nM
  peptide microarray binding signal: 0.00834 ± 0.00028
[1]; peptide region: H4 1-13, binder concentration: 500 nM
  peptide microarray binding signal: 0.018 ± 0.0011
[2]; peptide region: H4 1-13, binder concentration: 10 nM
  peptide microarray binding signal: 0.0037 ± 0.00019
[2]; peptide region: H4 1-13, binder concentration: 100 nM
  peptide microarray binding signal: 0.00928 ± 0.00099
[3]; [15]
  peptide microarray binding signal: 0.000189 ± 2e-06
[3]; [16]
  peptide microarray binding signal: 0.00417 ± 0.00056
[4]; [15]
  peptide microarray binding signal: 0.00211 ± 0.00074
[4]; [16]
  peptide microarray binding signal: 0.00306 ± 0.00014

## IHAKRVTIMPKDI [H3 112-124 I H A K Rcit V T I M P K D I]
[1]; peptide region: H3 112-124, peptide modifications: H3R116cit, binder concentration: 50 nM
  peptide microarray binding signal: 0.00583 ± 8.8e-05
[1]; peptide region: H3 112-124, peptide modifications: H3R116cit, binder concentration: 500 nM
  peptide microarray binding signal: 0.0207 ± 0.0059
[2]; peptide region: H3 112-124, peptide modifications: H3R116cit, binder concentration: 10 nM
  peptide microarray binding signal: 0.00895 ± 0.0012
[2]; peptide region: H3 112-124, peptide modifications: H3R116cit, binder concentration: 100 nM
  peptide microarray binding signal: 0.00992 ± 0.0023
[3]; [17]
  peptide microarray binding signal: 0.00451 ± 0.0016
[3]; [18]
  peptide microarray binding signal: 0.00359 ± 0.00055
[4]; [17]
  peptide microarray binding signal: 0.00177 ± 0.00034
[4]; [18]
  peptide microarray binding signal: 0.00179 ± 8.5e-05

## SGRGKGGKGLGKG [H4 1-13 S G R G Kac G G K G L G Kac G]
[1]; peptide region: H4 1-13, peptide modifications: H4K5ac H4K12ac, binder concentration: 50 nM
  peptide microarray binding signal: 0.00552 ± 0.00053
[1]; peptide region: H4 1-13, peptide modifications: H4K5ac H4K12ac, binder concentration: 500 nM
  peptide microarray binding signal: 0.0164 ± 0.0029
[2]; peptide region: H4 1-13, peptide modifications: H4K5ac H4K12ac, binder concentration: 10 nM
  peptide microarray binding signal: 0.00352 ± 0.00063
[2]; peptide region: H4 1-13, peptide modifications: H4K5ac H4K12ac, binder concentration: 100 nM
  peptide microarray binding signal: 0.00822 ± 0.0021
[3]; [19]
  peptide microarray binding signal: 0.000547 ± 0.00012
[3]; [20]
  peptide microarray binding signal: 0.00217 ± 0.00014
[4]; [19]
  peptide microarray binding signal: 0.00131 ± 0.00038
[4]; [20]
  peptide microarray binding signal: 0.00196 ± 8e-05

## SGRGKGGKGLGKG [H4 1-13 S G R G K G G Kac G L G Kac G]
[1]; peptide region: H4 1-13, peptide modifications: H4K8ac H4K12ac, binder concentration: 50 nM
  peptide microarray binding signal: 0.00188 ± 7.5e-05
[1]; peptide region: H4 1-13, peptide modifications: H4K8ac H4K12ac, binder concentration: 500 nM
  peptide microarray binding signal: 0.00533 ± 0.00034
[2]; peptide region: H4 1-13, peptide modifications: H4K8ac H4K12ac, binder concentration: 10 nM
  peptide microarray binding signal: 0.00179 ± 0.0001
[2]; peptide region: H4 1-13, peptide modifications: H4K8ac H4K12ac, binder concentration: 100 nM
  peptide microarray binding signal: 0.00255 ± 6.4e-05
[3]; [21]
  peptide microarray binding signal: 0.00017 ± 6.4e-06
[3]; [22]
  peptide microarray binding signal: 0.000799 ± 1.7e-05
[4]; [21]
  peptide microarray binding signal: 0.000438 ± 8.5e-06
[4]; [22]
  peptide microarray binding signal: 0.000577 ± 1.2e-05

## IHAKRVTIMPKDI [H3 112-124 I H A K Rme2s V T I M P K D I]
[1]; peptide region: H3 112-124, peptide modifications: H3R116me2s, binder concentration: 50 nM
  peptide microarray binding signal: 0.00574 ± 0.00016
[1]; peptide region: H3 112-124, peptide modifications: H3R116me2s, binder concentration: 500 nM
  peptide microarray binding signal: 0.0129 ± 0.00072
[2]; peptide region: H3 112-124, peptide modifications: H3R116me2s, binder concentration: 10 nM
  peptide microarray binding signal: 0.00645 ± 0.00026
[2]; peptide region: H3 112-124, peptide modifications: H3R116me2s, binder concentration: 100 nM
  peptide microarray binding signal: 0.014 ± 0.00075
[3]; [23]
  peptide microarray binding signal: 0.00215 ± 0.00015
[3]; [24]
  peptide microarray binding signal: 0.00285 ± 0.00021
[4]; [23]
  peptide microarray binding signal: 0.00341 ± 0.00018
[4]; [24]
  peptide microarray binding signal: 0.002306 ± 2.1e-05
